Results on 26 compounds are retold here after PubChem BioAssay.

Molecules are shown by their SMILES. The source made the active and inactive calls. Unless noted, no rule for the calls is given here.

Assay [1] has as its system XIP peptide (Xip251-270) binding. In words: small-molecule binders of XIP peptide, primary screen, biochemical, small-molecule microarray, fluorescence 635/667 nm, 0.1 µg/mL protein (AID 1182). The settings on record: fluorescent protein binding, 635 nm, higher = more signal, called active from +8 up or from −8 down.
The subject of assay [2] is XIP peptide (Xip251-270). Put plainly: small-molecule binders of XIP peptide, primary screen, biochemical, small-molecule microarray, fluorescence 635/667 nm, 0.5 µg/mL protein (AID 1183). Particulars: small-molecule microarray binding, fluorescence 635 nm; higher = more signal.
A short description of assay [3]: Plasmodium falciparum growth inhibition, primary screen, strain 3D7, DAPI fluorescence, 100 nL (AID 1184).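 Also: parasites grown inside human red blood cells in medium with human serum.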 The settings on record: P. falciparum 3D7 growth, 3 d, higher = more signal.
The target of assay [4] is Homeobox protein Hox-A13 (Mus musculus) (UniProt Q62424). Put plainly: inhibitors of HoxA13-DNA binding, primary screen, biochemical, fluorescence polarization, labeled oligonucleotide (AID 1185). The settings on record: 15 min, higher = more signal, called active from +8 up or from −8 down. On the technique in general: Fluorescence polarisation rises when a labelled molecule tumbles more slowly, as on binding a larger partner.
Sequence of Homeobox protein Hox-A13 (Mus musculus) (Q62424 whole entry, looked up): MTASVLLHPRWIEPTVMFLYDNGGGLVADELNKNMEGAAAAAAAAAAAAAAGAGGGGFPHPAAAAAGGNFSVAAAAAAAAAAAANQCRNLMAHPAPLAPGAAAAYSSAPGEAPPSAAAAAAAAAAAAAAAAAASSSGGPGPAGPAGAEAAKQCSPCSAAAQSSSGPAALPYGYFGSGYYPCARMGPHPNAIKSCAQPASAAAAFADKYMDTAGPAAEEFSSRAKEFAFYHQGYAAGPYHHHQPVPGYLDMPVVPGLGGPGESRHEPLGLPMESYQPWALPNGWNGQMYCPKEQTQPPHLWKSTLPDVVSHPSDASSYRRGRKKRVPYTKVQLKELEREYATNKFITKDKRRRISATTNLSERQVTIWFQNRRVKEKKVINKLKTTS

A short description of assay [5]: inhibitors of hydroxyurea-induced Chk1 phosphorylation, primary screen, imaging, HeLa, phospho-Chk1 antibody, percent positive cells (AID 1186). Particulars: hydroxyurea-induced phospho-Chk1 immunofluorescence imaging, higher = more signal.
Assay [6] in a line: inhibitors of hydroxyurea-induced Chk1 phosphorylation, primary screen, imaging, HeLa, phospho-Chk1 nuclear intensity (AID 1187). The settings on record: hydroxyurea-induced phospho-Chk1 immunofluorescence imaging, higher = more signal.

Consider `O=C1C2C=CC(C(O)c3ccc(Br)cc3)N(Nc3ccccc3F)C2C(=O)N1c1ccccc1` (stereo unspecified), for which the results for the composite z-score in assay [1] and in assay [2] were 0.197 (inactive) and 0.704, respectively. The z-score is -0.133 in assay [3], -2.41 (inactive) in assay [4], -0.863 (inactive) in assay [5] and -0.909 (inactive) in assay [6].

For the compound `O=C1O[C@@H](c2ccccc2)[C@@H](c2ccccc2)N2[C@@H](c3ccccc3OCCO)[C@]3(C(=O)Nc4ccc(C#CCCO)cc43)[C@@H](C(=O)N3CCCCCCC3)[C@H]12`, the composite z-score in assay [1] was 8.49 (active); in assay [2] it was 1.02. The z-score in assay [3] is -2.23; in assay [4], 3.66 (inactive); in assay [5], -0.333 (inactive); in assay [6], -0.462 (inactive).

On to `O=C1O[C@@H](c2ccccc2)[C@@H](c2ccccc2)N2[C@@H](c3ccc(O)cc3)[C@]3(C(=O)Nc4ccc(C#CC5(O)CCCCCC5)cc43)[C@@H](C(=O)NC[C@H](O)c3ccccc3)[C@H]12`, for which the composite z-score in assay [1] is 0.0382 (inactive); in assay [2], 0.691. The z-score was -0.627 in assay [3], -3.55 (inactive) in assay [4], 0.206 (inactive) in assay [5] and 0.345 (inactive) in assay [6].

Turning to `CN1C(=O)C2C=CC(C(O)c3ccccn3)N(N(c3ccccc3)c3ccccc3)C2C1=O` (stereo unspecified), the composite z-score was -0.365 (inactive) in assay [1] and 0.891 in assay [2]. The z-score in assay [3] was -0.215; in assay [4], -8.63 (active); in assay [5] it was 0.46 (inactive); in assay [6], -0.024 (inactive).

Take `CCOC(=O)C[C@H]1[C@H](OC(=O)c2ccc(C(=O)c3ccccc3)cc2)[C@@H](NC(=O)Cc2ccc(OC)cc2)c2cc(OCCCO)ccc2N1C(=O)c1ccccc1`: the composite z-score in assay [1] was 0.922 (inactive); in assay [2], -0.281. The z-score was -0.133 in assay [3], -1.88 (inactive) in assay [4], 0.72 (inactive) in assay [5] and 0.343 (inactive) in assay [6].

Consider `COc1cc(OC)c(C(O)C2C=CC3C(=O)N(C)C(=O)C3N2NC(=O)OC(C)(C)C)cc1Br` (stereo unspecified), for which the composite z-score in assay [1] was -0.121 (inactive); in assay [2], 0.759. The z-score was -0.107 in assay [3], -2.6 (inactive) in assay [4], 0.111 (inactive) in assay [5] and -0.0533 (inactive) in assay [6].

`COC(=O)[C@@]1(Cc2ccc(OC)cc2)[C@H]2c3cc(C(=O)N4CCCC4)n(Cc4c(-c5ccccc5)noc4C)c3C[C@H]2CN1C(=O)c1ccccc1`: the figures for the composite z-score in assay [1] and in assay [2] were 2.97 (inactive) and 0.473, respectively. The z-score in assay [3] is -1.3; in assay [4] it was -3.25 (inactive); in assay [5], -0.279 (inactive); in assay [6], -0.313 (inactive).

With `CN1C(=O)C2C=CC(C(O)C#Cc3ccccc3)N(Nc3ccccc3)C2C1=O` (stereo unspecified), the composite z-score in assay [1] was 0.783 (inactive); in assay [2], 0.794. Further, the z-score in assay [3] was -0.351; in assay [4], -4.25 (inactive); in assay [5], -0.0435 (inactive); in assay [6], 0.113 (inactive).

With `CC(c1ccccc1)C(O)C1C=CC2C(=O)N(c3ccccc3)C(=O)C2N1Nc1ccc([N+](=O)[O-])cc1` (stereo unspecified), the values for the composite z-score in assay [1] and in assay [2] were 0.725 (inactive) and 0.837, respectively. For the same compound, the z-score in assay [3] is -0.917; in assay [4], -3.22 (inactive); in assay [5], 0.433 (inactive); in assay [6] it was 0.104 (inactive).

For the compound `C=CCN1C(=O)[C@@]2(CCS(=O)(=O)c3ccccc3)N=C(c3ccc(OCCCO)cc3)O[C@H]2c2ccccc21`, the composite z-score in assay [1] was 0.404 (inactive); in assay [2], 0.713. Also, the z-score in assay [3] was -2.05; in assay [4], -2.47 (inactive); in assay [5] it was -0.477 (inactive); in assay [6], -0.37 (inactive).

Take `C=CCC(OC(C)=O)[C@@H]1[C@@H](N(Cc2ccc(-c3cccc(C(F)(F)F)c3)o2)C(=O)c2ccc(-c3ccccc3)cc2)c2cc(OCCCO)ccc2N1C(=O)c1ccc2ccccc2n1` (stereo partly specified): the composite z-score in assay [1] is -0.211 (inactive); in assay [2] it was -0.102. Moreover, the z-score is -0.746 in assay [3], -1.33 (inactive) in assay [4], 0.768 (inactive) in assay [5] and 0.615 (inactive) in assay [6].

Consider `CCOC(=O)C[C@H]1[C@H](OC(=O)c2cc3ccccc3oc2=O)[C@@H](NC(=O)Cc2ccc(OC)cc2)c2cc(OCCCO)ccc2N1C(=O)c1ccc2ccccc2n1`, for which the composite z-score in assay [1] was -0.426 (inactive); in assay [2], 0.255. Also, the z-score is -1.01 in assay [3], -4.04 (inactive) in assay [4], 0.134 (inactive) in assay [5] and 0.203 (inactive) in assay [6].

For the compound `COCCOC(=O)N1C(=O)[C@@]2(c3cc(C#CC4(O)CCCCCC4)ccc31)[C@H](c1ccc(O)cc1)N1[C@H](c3ccccc3)[C@H](c3ccccc3)OC(=O)[C@H]1[C@@H]2C(=O)NC[C@H](O)c1ccccc1`, the composite z-score in assay [1] is 1.71 (inactive); in assay [2], 0.681. The z-score is -0.0194 in assay [3], -2.78 (inactive) in assay [4], -0.145 (inactive) in assay [5] and -0.154 (inactive) in assay [6].

As to `O=C1O[C@H](c2ccccc2)[C@H](c2ccccc2)N2[C@H]1[C@@H](C(=O)O)[C@]1(C(=O)Nc3ccc(C#CC4=CCCCC4)cc31)[C@H]2c1ccc(O)cc1`, the results for the composite z-score in assay [1] and in assay [2] were 0.406 (inactive) and 0.617, respectively. For the same compound, the z-score in assay [3] was -0.628; in assay [4], -5.74 (inactive); in assay [5], -0.0146 (inactive); in assay [6] it was -0.19 (inactive).

Turning to `CN(C)CCCCNC(=O)[C@@H]1C[C@@H]2C(=O)N[C@@H](Cc3ccccc3)C(=O)N2[C@@H]1c1cccc(OCCO)c1`, the composite z-score was 0.096 (inactive) in assay [1] and 0.762 in assay [2]. The z-score in assay [3] is 0.0546; in assay [4], -3.94 (inactive); in assay [5], -1.08 (inactive); in assay [6], -0.295 (inactive).

Regarding `CC1CC/C=C\[C@H]2OC34C=CCN(c5ccc(Cl)cc5)C(=O)[C@H]3N(CCCCCO)C(=O)[C@]4(C)C2C(=O)O1` (stereo partly specified), the values for the composite z-score in assay [1] and in assay [2] were -0.546 (inactive) and -0.613, respectively. The z-score in assay [3] is -0.396; in assay [4], -4.96 (inactive); in assay [5] it was 1 (inactive); in assay [6], 0.917 (inactive).

Consider `C[N+](C)(C)CCCCCCNC(=O)[C@H]1C[C@H]2C(=O)N[C@@H](Cc3ccccc3)C(=O)N2[C@H]1c1ccc(O)cc1`, for which the composite z-score in assay [1] is 0.901 (inactive); in assay [2], 0.5. For the same compound, the z-score was 0.0933 in assay [3], -3.23 (inactive) in assay [4], 0.141 (inactive) in assay [5] and 0.14 (inactive) in assay [6].

Take `O=C1C2C=CC(C(O)c3ccc(F)cc3)N(n3cnnc3)C2C(=O)N1Cc1ccccc1` (stereo unspecified): the composite z-score in assay [1] was 0.34 (inactive); in assay [2], 0.854. Further, the z-score in assay [3] is -1.09; in assay [4], -0.994 (inactive); in assay [5] it was 0.0044 (inactive); in assay [6], -1.28 (inactive).

For `O=C1c2ccccc2[C@](Cc2ccccc2I)(C(=O)NCC(F)(F)F)[C@H](c2ccc(CO)cc2)N1C1CCCCC1`, the composite z-score in assay [1] is 0.759 (inactive); in assay [2], 0.841. Further, the z-score in assay [3] was -1.14; in assay [4], -3.97 (inactive); in assay [5], -0.68 (inactive); in assay [6] it was -0.11 (inactive).

With `COc1ccc(-c2cc3c(c(CCc4ccccc4)n2)[Si](C(C)C)(C(C)C)OC3)cn1`, the composite z-score in assay [1] is -0.406 (inactive); in assay [2] it was -0.251. The z-score in assay [3] is -0.118; in assay [4] it was -2.5 (inactive); in assay [5] it was -0.0328 (inactive); in assay [6], 0.236 (inactive).

For the compound `COC(=O)c1nc2oc1CC[C@@H](CO)NC(=O)N(C)Cc1cnnn1C[C@H](Cc1ccccc1)NC2=O`, the values for the composite z-score in assay [1] and in assay [2] were 0.618 (inactive) and 0.944, respectively. Further, the z-score was 1.06 in assay [3], -0.449 (inactive) in assay [4], -0.517 (inactive) in assay [5] and -0.393 (inactive) in assay [6].

`O=C(NCc1ccccc1)[C@@H]1c2ccccc2C(=O)N(Cc2ccccc2C(F)(F)F)[C@H]1c1ccc(CO)cc1`: the composite z-score in assay [1] is 0.55 (inactive); in assay [2], 0.545. Moreover, the z-score in assay [3] was 0.0452; in assay [4], -3.17 (inactive); in assay [5], -0.496 (inactive); in assay [6] it was -0.841 (inactive).

Regarding `COc1ccc(CCNC(=O)[C@@]2(Sc3ccc(C)cc3)CC(=O)N(C3Cc4ccccc4C3)[C@@H]2c2ccc(CO)cc2)cc1`, the composite z-score in assay [1] is 0.984 (inactive); in assay [2] it was 0.703. Moreover, the z-score is -1.89 in assay [3], 0.563 (inactive) in assay [4], -0.341 (inactive) in assay [5] and -0.452 (inactive) in assay [6].

`C=CCC(OC(C)=O)[C@@H]1[C@@H](N(Cc2cccc3ccccc23)C(=O)c2cccc3ccccc23)c2cc(OCCCO)ccc2N1C(=O)c1ccc(-c2ccccc2)cc1` (stereo partly specified): the composite z-score is 0.71 (inactive) in assay [1] and 0.686 in assay [2]. Moreover, the z-score in assay [3] was -2.37; in assay [4], -1.52 (inactive); in assay [5] it was 0.305 (inactive); in assay [6], 0.466 (inactive).

On to `COCCOC(=O)N1C(=O)[C@@]2(c3cc(C#Cc4ccc(OC)cc4)ccc31)[C@H](c1ccccc1OCCO)N1[C@H](c3ccccc3)[C@H](c3ccccc3)OC(=O)[C@H]1[C@@H]2C(=O)N1CCCCCCC1`, for which the composite z-score in assay [1] was 1.93 (inactive); in assay [2] it was 0.319. For the same compound, the z-score was -2.02 in assay [3], 4.73 (inactive) in assay [4], -0.434 (inactive) in assay [5] and -0.648 (inactive) in assay [6].

As to `COC(=O)[C@@]1(Cc2ccc(F)cc2)[C@H]2c3cc(C(=O)N(C)C)n(Cc4cc(F)cc5c4OCOC5)c3C[C@H]2CN1C(=O)c1ccccc1`, the composite z-score was 1.21 (inactive) in assay [1] and 0.628 in assay [2]. In addition, the z-score in assay [3] is -1.54; in assay [4], -2.73 (inactive); in assay [5] it was -0.909 (inactive); in assay [6], -0.669 (inactive).
